# High-throughput results: PubChem BioAssay, several laboratories
# Mtb hypoxia rep – reduces hypoxia-regulated biosensor signal in M. tuberculosis; 300,000 tested, 0.1% active; fluorescence inhibition, % (test concentration not listed); M. tuberculosis hypoxia-regulated fluorescent reporter, fluorescence; AID 1159583; in the data active = fluorescence inhibition mostly above about 23%, no sharp cut-off; inactive = mostly below about 17%
# SARS 3CLpro inh – SARS-CoV 3CLpro protease inhibition. P0C6X7. 290,000 tested, 0.14% active. recombinant SARS-CoV 3CLpro, quenched FRET peptide cleavage. inhibition, % at 6 µM; in the data active = inhibition above about 12%
# RecA splice inh – blocks M. tuberculosis RecA intein splicing; 290,000 tested, 0.75% active; AID 2221; cell-free RecA intein splicing, fluorescence; inhibition, % (no concentration beside the values); P9WHJ3; in the data active = inhibition above about 30%;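 note: 0% = vehicle wells and 100% = reference inhibitor control wells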
# Target sequence (P9WHJ3 whole entry, looked up, canonical isoform): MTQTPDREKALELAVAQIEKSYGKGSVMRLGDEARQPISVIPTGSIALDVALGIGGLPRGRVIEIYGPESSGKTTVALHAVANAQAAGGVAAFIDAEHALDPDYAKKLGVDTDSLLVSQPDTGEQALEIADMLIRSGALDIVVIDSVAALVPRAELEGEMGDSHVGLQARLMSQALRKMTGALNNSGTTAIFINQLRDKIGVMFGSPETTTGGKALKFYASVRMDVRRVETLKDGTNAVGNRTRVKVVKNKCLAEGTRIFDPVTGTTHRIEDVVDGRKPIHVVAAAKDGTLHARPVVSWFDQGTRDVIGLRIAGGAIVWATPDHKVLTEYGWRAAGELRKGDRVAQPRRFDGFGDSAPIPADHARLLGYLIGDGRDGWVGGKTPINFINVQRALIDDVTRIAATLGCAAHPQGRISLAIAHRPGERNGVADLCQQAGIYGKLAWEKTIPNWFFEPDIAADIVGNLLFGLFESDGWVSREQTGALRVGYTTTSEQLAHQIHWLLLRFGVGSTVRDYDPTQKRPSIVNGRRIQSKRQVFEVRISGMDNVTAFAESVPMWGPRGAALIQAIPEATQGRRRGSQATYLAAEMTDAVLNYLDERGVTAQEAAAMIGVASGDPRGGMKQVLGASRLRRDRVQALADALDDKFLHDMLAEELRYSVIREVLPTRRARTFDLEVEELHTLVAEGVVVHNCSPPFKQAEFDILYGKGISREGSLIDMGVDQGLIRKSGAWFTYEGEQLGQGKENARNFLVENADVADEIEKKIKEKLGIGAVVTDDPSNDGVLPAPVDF
# BJeLR lethal – BJeLR cell viability loss | BJeLR (HRASV12) viability, CellTiter-Glo ATP luminescence, 48 h | 300,000 tested, 0.17% active | inhibition, % (concentration not given with the values); in the data active = inhibition above about 50%
# PrP UTR inh – inhibition of PrP 5' UTR reporter expression; cell-based PrP 5' UTR mRNA reporter, plate reader; inhibition, % (no concentration beside the values); 340,000 tested, 0.35% active; AID 488862; in the data active = inhibition above about 52%; note: 0 = median of the neutral control wells
# PrPC TRFRET – reduces human prion protein on the cell surface; P04156; cell surface PrPC, TR-FRET read-out; inhibition, % at 13.8 µM; 370,000 tested, 0.43% active; AID 720596; in the data active = inhibition above about 24%; note: 0% = median of the test wells and 100% = reference compound wells
# GFP chromo cs – counter-screen GFP chromophore formation inhibition | AID 434968 | 2,100 tested, 83% active | EC50, µM | shares compounds with RecA splice inh | cell-free GFP chromophore formation, fluorescence; call rule not given here
# * hit, by the source's call; i = inactive; ? = inconclusive; / = no result given. Rows were chosen to be rich in hits. Some 1.4% of all compounds tested hit in one or more screens of this group.
SMILES,Mtb hypoxia rep,SARS 3CLpro inh,RecA splice inh,BJeLR lethal,PrP UTR inh,PrPC TRFRET,GFP chromo cs
O=C(C=NO)Nc1ccccc1C(=O)O,-14,/,/,/,/,/,/
CC(=O)NN=C(C)CC(=O)Nc1cccc(C(F)(F)F)c1,12,/,/,/,/,/,/
CCc1ccc(N/C(SC)=C(/C#N)C(N)=O)cc1,2,0,2,-1,-8,/,/
COc1cc(C(c2c(C)[nH][nH]c2=O)c2c(C)[nH][nH]c2=O)ccc1OS(=O)(=O)c1ccc(C)cc1,4,3,98*,3,-7,-3,0.44*
Cc1cc(C)c(S(=O)(=O)Nc2cc(SCC(=O)O)c(O)c3ccccc23)cc1C,15,5,97*,2,/,/,0.87*
COc1ccc(-c2[nH]n(-c3ccc([N+](=O)[O-])cc3)c(=O)c2C=NCc2ccc(F)cc2)cc1,-2,5,-1,-7,-36,3,/
C/C(C=NNC(=O)C(O)c1ccccc1)=C\c1ccccc1 (stereo not given),-4,/,/,/,/,/,/
O=C(O)c1cccc2c1-c1ccc([N+](=O)[O-])cc1C2=O,/,/,/,/,-35,-45,/
CC#CCN1c2ccccc2[C@]23CC(C(=O)OC)N(C(=O)c4ccco4)C2=NC(C(=O)OC)=C(C(=O)OC)C13 (stereo not given in full),16,/,/,/,/,/,/
COC(=O)[C@]1(C)NC(c2ccc(-c3ccc(OC)cc3)cc2)C2C(=O)N(C)C(=O)C21 (stereo not given in full),-1,/,/,/,/,/,/
CCCCc1ccc(NC(=O)CSCc2cc(=O)[nH][nH]2)cc1,4,-1,64*,-8,/,6,17*
CCCCn1c(NC(=O)c2ccco2)c(S(=O)(=O)c2ccc(C)cc2)c2nc3ccccc3nc21,7,1,57*,2,-17,20,?
CCCCn1c(NC(=O)c2ccc(Br)o2)c(S(=O)(=O)c2ccccc2)c2nc3ccccc3nc21,-2,0,90*,0,1,11,?
CCCCCn1c(NC(=O)c2ccco2)c(S(=O)(=O)c2ccc(C)cc2)c2nc3ccccc3nc21,9,2,80*,3,-7,-1,>38
Cc1ccc(OCC(=O)Nc2ccc3c(c2)ncn3C)cc1,/,/,/,/,-6,2,/
COc1cc(C(c2c(C)[nH][nH]c2=O)c2c(C)[nH][nH]c2=O)ccc1OS(=O)(=O)c1ccccc1,2,7,95*,-15,-23,1,0.44*
O=C(CN1C(=O)/C(=C2\SC(=S)N(CCS(=O)(=O)O)C2=O)c2ccccc21)Nc1cccc(Br)c1,0,10,46*,-3,-8,0,25*
N=c1c2c(-c3ccccc3)c(-c3ccccc3)n(Cc3ccco3)c2ncn1Cc1ccccc1,7,4,59*,3,-30,3,5.2*
CCN(CC)CCNC(=O)c1ccc2c(c1NCCO)C(=O)c1ccccc1C2=O,11,0,78*,1,/,8,6.9*
COc1cccc(C(C[N+](=O)[O-])c2c(C)[nH]n(-c3ccccc3)c2=O)c1 (stereo not given),/,4,96*,-6,-17,5,27*
O=C(NN=C1CCSC1)c1cccc([N+](=O)[O-])c1,4,/,/,/,/,/,/
O=[N+]([O-])c1cc([N+](=O)[O-])c2cc3ccccc3nc2c1,/,-2,93*,1,-43,1,4.9*
O=C1C(Cl)=C(NS(=O)(=O)c2ccc([N+](=O)[O-])cc2)C(=O)c2ccccc21,17,12,73*,-2,-62,-42,3.6*
O=C(N/N=C\c1ccc(-c2ccccc2[N+](=O)[O-])o1)C1COc2ccccc2O1 (stereo not given),/,-2,33*,-17,-13,-10,39*
O=[N+]([O-])c1c(NCCCO)cc(SCc2ccco2)c2nonc12,3,2,65*,-7,-24,-30,27*
SMILES,Mtb hypoxia rep,SARS 3CLpro inh,RecA splice inh,BJeLR lethal,PrP UTR inh,PrPC TRFRET,GFP chromo cs
COC(=O)C1=C(c2ccc(OC(F)(F)F)cc2)CC2CCC1N2C(=O)NCc1cc(C)oc1C(F)(F)F (stereo not given),9,/,/,/,/,/,/
Cc1[nH]nc2c1C(CCc1ccccc1)C(C#N)=C(N)O2 (stereo not given),2,/,70*,-5,-9,-7,29*
O=C(Oc1ccc(N2C(=O)C3C4CCC(C4)C3C2=O)cc1)c1ccco1 (stereo not given),7,3,30*,-2,-3,-2,>38
COC(=O)CSc1nc2sc3c(c2c(=O)n1C1CCCCC1)CCN(C)C3,/,-1,39*,-2,/,/,>38
COC(=O)c1nn(-c2ccccc2)c(Cl)c1C=NO,14,/,/,/,/,/,/
COc1ccc(-n2nc(C(=O)NCC(=O)NC3CCCC(C)C3C)c3ccccc3c2=O)cc1 (stereo not given),15,1,1,-3,-30,-6,/
Cc1ccc(-c2c(C(=O)NN=Cc3cccnc3)nnn2-c2nonc2N)cc1,1,/,/,/,/,/,/
Nc1c(O)cccc1C(=O)O,-6,/,71*,9,-10,-15,6.1*
COc1ccc(C(=O)Nc2ccncc2)cc1[N+](=O)[O-],-5,1,39*,11,-17,-21,>38
O=[N+]([O-])c1ccc(OCCOc2ccccc2C=Nn2cnnc2)cc1,4,/,/,/,/,/,/
CC(=O)c1cc(Cl)ccc1OC(=O)c1ccco1,4,-2,22,5,-24,-6,/
COc1ccc(C2=CC(=O)CC(c3ccc(Cl)cc3)C2)cc1 (stereo not given),3,/,/,/,/,/,/
Oc1ccc(CN2CCN(Cc3ccccc3)CC2)c2cccnc12,1,2,-22,-16,-1,0,/
CC1=NNC(=O)C1Cc1ccccc1C (stereo not given),10,-3,95*,-4,5,-1,0.74*
Cn1c2ccccc2c(=O)c2ccc(C#CC3(N)CCCCC3)cc21,7,-6,i,-4,-11,2,/
Cc1ccc(-c2nc(CN3CCCC(C(=O)N4CCOCC4)C3)c(C)o2)cc1 (stereo not given),3,-6,44*,-2,-15,-1,>38
O=C1N/C(=N\N=Cc2ccco2)SC1Cc1ccccc1[N+](=O)[O-] (stereo not given),-1,/,/,/,/,/,/
CCOC(=O)c1ccc(NC2=CC(=O)C(=O)c3ccccc32)cc1,3,3,42*,2,-19,5,2.7*
CC(C)(C)c1cc[n+](C2=C([O-])c3ccccc3C(=O)/C2=N\S(=O)(=O)c2cccs2)cc1,10,-4,78*,-7,/,-54,0.96*
Cc1ccc(NC(=O)c2nc(S(=O)(=O)Cc3ccccc3C)ncc2Cl)cc1C,/,0,39*,27,-8,-2,1.3*
CC(C)(C)c1[nH]nc2c1C(c1ccco1)C(C#N)=C(N)O2 (stereo not given),6,0,41*,-6,9,7,2.8*
COc1ccccc1-c1n[nH]c(=S)n1N,16,1,-1,8,-3,-2,/
